# According to PubChem BioAssay (NCATS):
# Results filed as inconclusive are left out. Where a call stands in place of a potency, no number is given. Activity calls are given as the source filed them. Calls follow the shape of the dose curve; as a rule, active = well fitted curve in the direction sought with a large enough effect; inconclusive = small, poorly fitted or top-dose-only effect, or another doubt; inactive = no such curve, though single readings can be large; an effect the other way counts as inactive or inconclusive.
# Columns and labels:
# [1] = S16 Schwann cell viability assay (CellTiter-Glo assay) (AID 624031);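 also: native untransfected S16 rat Schwann cells; cellular ATP luminescence as a viability measure; nearly all actives have a fitted effect of over 70% in size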
# Method in brief: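 Cells were seeded at 500-750 per well in phenol red-free DMEM with 10% FBS and left overnight. Compounds or DMSO were pinned in, incubation ran 24 h at 37 °C/5% CO2, then CellTiter-Glo reagent was added and luminescence measured.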
# [2] = S16 Schwann cell PMP22 intronic element firefly luciferase assay (AID 624032); also: nearly all actives have a fitted effect of over 30% in size; also: potency is read from the fitted curve at half-maximal effect
# Method in brief: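 Rat S16 Schwann cells stably carrying firefly luciferase driven by a PMP22 intronic element, in 10% FBS, treated 24 h at 37 C. ONE-Glo luminescence normalized to PTC124 control and DMSO (0%); curves classed by r2, magnitude and activity.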
# AS120 = assay: qHTS profiling for inhibitors of Plasmodium falciparum proliferation (AID 504749); also: nearly all actives have a fitted effect of over 60% in size; also: potency is read from the fitted curve at half-maximal effect; details: P. falciparum in erythrocytes, SYBR Green DNA, 72 h; series mostly up to 12.8 µM
# Method in brief: (§1)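 SYBR Green fluorescence (ex 485 nm, em 535 nm) reports parasite DNA after 72 h compound exposure of infected red cells at 0.3% parasitemia, 2.5% hematocrit; signal normalized to 0.29 uM artemisinin and vehicle wells.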
# CP201 = assay: as above; details: P. falciparum in erythrocytes, SYBR Green DNA, 72 h; series mostly up to 12.8 µM
# Method in brief: as §1
# CP217 = assay: as above; details: P. falciparum in erythrocytes, SYBR Green DNA, 72 h; series mostly up to 12.8 µM
# Method in brief: as §1
# CP237 = assay: as above; details: P. falciparum in erythrocytes, SYBR Green DNA, 72 h; series mostly up to 12.8 µM
# Method in brief: as §1
# CP250 = assay: as above; details: P. falciparum in erythrocytes, SYBR Green DNA, 72 h; series mostly up to 12.8 µM
# Method in brief: as §1
# CP256 = assay: as above; details: P. falciparum in erythrocytes, SYBR Green DNA, 72 h; series mostly up to 12.8 µM
# Method in brief: as §1
# CP266 = assay: as above; details: P. falciparum in erythrocytes, SYBR Green DNA, 72 h; series mostly up to 12.8 µM
# Method in brief: as §1
# CP268 = assay: as above; details: P. falciparum in erythrocytes, SYBR Green DNA, 72 h; series mostly up to 12.8 µM
# Method in brief: as §1
# CP297 = assay: as above; details: P. falciparum in erythrocytes, SYBR Green DNA, 72 h; series mostly up to 12.8 µM
# Method in brief: as §1
# CP315 = assay: as above; details: P. falciparum in erythrocytes, SYBR Green DNA, 72 h; series mostly up to 12.8 µM
# Method in brief: as §1
# CP329 = assay: as above; details: P. falciparum in erythrocytes, SYBR Green DNA, 72 h; series mostly up to 12.8 µM
# Method in brief: as §1
# Dd2 = assay: as above; details: P. falciparum in erythrocytes, SYBR Green DNA, 72 h; series mostly up to 12.8 µM
# Method in brief: as §1
# ECU = assay: as above; details: P. falciparum in erythrocytes, SYBR Green DNA, 72 h; series mostly up to 12.8 µM
# Method in brief: as §1
# FAB9 = assay: as above; details: P. falciparum in erythrocytes, SYBR Green DNA, 72 h; series mostly up to 12.8 µM
# Method in brief: as §1
# HB3 = assay: as above; details: P. falciparum in erythrocytes, SYBR Green DNA, 72 h; series mostly up to 12.8 µM
# Method in brief: as §1
# ICS = assay: as above; details: P. falciparum in erythrocytes, SYBR Green DNA, 72 h; series mostly up to 12.8 µM
# Method in brief: as §1
# PAD = assay: as above; details: P. falciparum in erythrocytes, SYBR Green DNA, 72 h; series mostly up to 12.8 µM
# Method in brief: as §1
# PC49 = assay: as above; details: P. falciparum in erythrocytes, SYBR Green DNA, 72 h; series mostly up to 12.8 µM
# Method in brief: as §1
Structure (SMILES),outcome [1],Potency [2],Potency (AS120),Potency (CP201),Potency (CP217),Potency (CP237),Potency (CP250),Potency (CP256),Potency (CP266),Potency (CP268),Potency (CP297),Potency (CP315),Potency (CP329),Potency (Dd2),Potency (ECU),Potency (FAB9),Potency (HB3),Potency (ICS),Potency (PAD),Potency (PC49)
NC[C@@H]1O[C@H](O[C@H]2[C@H](O)[C@H](O[C@@H]3O[C@H](CO)[C@@H](O)[C@H](N)[C@@H]3O)[C@@H](N)C[C@H]2N)[C@@H](O)[C@H](O)[C@@H]1O,inactive,inactive,inactive,inactive,inactive,inactive,inactive,inactive,inactive,inactive,inactive,inactive,inactive,inactive,inactive,inactive,inactive,inactive,inactive,inactive
NCc1ccccc1CC(=O)N[C@@H]1C(=O)N2C(C(=O)O)=C(CSc3nnnn3CC(=O)O)CS[C@@H]12,inactive,inactive,inactive,inactive,inactive,inactive,inactive,inactive,inactive,inactive,inactive,inactive,inactive,inactive,inactive,inactive,inactive,inactive,inactive,inactive
OCCN1CCN(CCC=C2c3ccccc3Sc3ccc(Cl)cc32)CC1,–,inactive,–,–,–,–,–,3.55 µM (active),inactive,inactive,inactive,–,–,3.98 µM (active),–,inactive,–,4.47 µM (active),–,–
CC[C@H](Cc1c(I)cc(I)c(N)c1I)C(=O)O,inactive,–,inactive,inactive,inactive,inactive,inactive,inactive,inactive,inactive,inactive,inactive,inactive,inactive,inactive,inactive,inactive,inactive,inactive,inactive
O=C1O[C@@H]([C@@H](O)CO)[C@@H](O)[C@H]1O,–,inactive,inactive,inactive,inactive,inactive,inactive,inactive,inactive,inactive,inactive,inactive,inactive,inactive,inactive,inactive,inactive,inactive,inactive,inactive
COc1cc2nc(N3CCN(C(=O)[C@@H]4COc5ccccc5O4)CC3)nc(N)c2cc1OC,inactive,inactive,–,inactive,inactive,–,inactive,inactive,inactive,inactive,–,inactive,–,–,–,inactive,–,–,–,inactive
CN(C)CCOC(=O)[C@@H](c1ccccc1)C1(O)CCCC1,inactive,inactive,inactive,inactive,inactive,8.91 µM (active),inactive,inactive,–,inactive,–,inactive,inactive,–,inactive,inactive,inactive,inactive,inactive,inactive
Clc1ccc([C@H](Cn2ccnc2)OCc2csc3c(Cl)cccc23)c(Cl)c1,inactive,–,2.51 µM (active),–,–,3.16 µM (active),–,–,inactive,inactive,6.42 µM (active),–,–,3.55 µM (active),3.98 µM (active),–,–,2 µM (active),3.55 µM (active),–
COc1ccc(OC)c([C@H](O)CNC(=O)CN)c1,inactive,inactive,inactive,inactive,inactive,inactive,inactive,inactive,inactive,inactive,inactive,inactive,inactive,inactive,inactive,inactive,inactive,inactive,inactive,inactive
CN1CCN([C@@H](c2ccccc2)c2ccc(Cl)cc2)CC1,–,inactive,–,–,inactive,inactive,inactive,3.55 µM (active),inactive,–,inactive,inactive,inactive,–,inactive,inactive,inactive,3.16 µM (active),–,inactive
CC[C@H]1NC(=O)c2cc(S(N)(=O)=O)c(Cl)cc2N1,inactive,inactive,inactive,inactive,inactive,inactive,inactive,inactive,inactive,inactive,inactive,inactive,inactive,inactive,inactive,inactive,inactive,inactive,inactive,inactive
CN[C@H]1[C@H](O)[C@@H](O[C@@H]2[C@H](O)[C@@H](O[C@H]3OC(CN)=CC[C@H]3N)[C@@H](N)C[C@H]2N)OC[C@@]1(C)O,inactive,inactive,inactive,inactive,inactive,inactive,inactive,inactive,inactive,inactive,inactive,inactive,inactive,inactive,inactive,inactive,inactive,inactive,inactive,inactive
Clc1ccc(CC[C@H](Cn2ccnc2)Sc2c(Cl)cccc2Cl)cc1,inactive,–,2.24 µM (active),–,3.55 µM (active),–,–,–,–,–,5.1 µM (active),–,6.42 µM (active),3.55 µM (active),3.55 µM (active),–,3.55 µM (active),1.41 µM (active),3.55 µM (active),–
C[C@H]1CS(=O)(=O)CCN1/N=C\c1ccc([N+](=O)[O-])o1,–,inactive,inactive,inactive,inactive,inactive,inactive,inactive,inactive,inactive,inactive,inactive,inactive,inactive,inactive,inactive,inactive,inactive,inactive,inactive
CC(C)(C)NC(=O)[C@@H]1CC[C@@H]2[C@@H]3CC[C@@H]4NC(=O)C=C[C@@]4(C)[C@H]3CC[C@]21C,inactive,–,inactive,inactive,inactive,inactive,inactive,inactive,inactive,inactive,inactive,inactive,inactive,inactive,inactive,inactive,inactive,inactive,inactive,inactive
CO[C@H]1[C@H](O[C@H]2O[C@@H](C)[C@@H](O[C@@H]3C[C@](C)(O)[C@H](O)[C@H](C)O3)[C@@H](N(C)C)[C@@H]2O)[C@@H](CC=O)C[C@@H](C)[C@@H](O[C@H]2CC[C@H](N(C)C)[C@H](C)O2)/C=C\C=C/C[C@@H](C)OC(=O)C[C@H]1O,inactive,inactive,inactive,inactive,–,–,inactive,–,–,–,–,inactive,inactive,inactive,inactive,inactive,inactive,–,inactive,inactive
O=C(N/N=C\c1ccc([N+](=O)[O-])o1)c1ccc(O)cc1,–,3.46 µM (active),2.82 µM (active),5.73 µM (active),3.55 µM (active),2.51 µM (active),3.16 µM (active),3.55 µM (active),–,5.73 µM (active),3.22 µM (active),5.73 µM (active),5.73 µM (active),3.55 µM (active),1.78 µM (active),3.16 µM (active),3.55 µM (active),1.41 µM (active),2.51 µM (active),2.24 µM (active)
CS(=O)(=O)c1ccc([C@H](O)[C@H](CF)NC(=O)C(Cl)Cl)cc1,inactive,inactive,–,–,–,–,–,–,–,–,–,–,–,–,–,–,–,–,–,–
C=C1c2c(Cl)ccc(O)c2C(O)=C2C(=O)[C@@]3(O)C(O)=C(C(N)=O)C(=O)[C@@H](N(C)C)[C@@H]3[C@@H](O)[C@H]12,inactive,inactive,inactive,inactive,–,–,inactive,inactive,inactive,inactive,inactive,inactive,inactive,2.24 µM (active),–,inactive,–,–,inactive,inactive
CCCC(=O)Nc1ccc(OC[C@@H](O)CNC(C)C)c(C(C)=O)c1,inactive,inactive,–,–,–,–,–,–,–,–,–,–,–,–,–,–,–,–,–,–
Cn1nnnc1SCC1=C(C(=O)O)N2C(=O)[C@@H](NC(=O)[C@@H](O)c3ccccc3)[C@@H]2SC1,inactive,inactive,inactive,inactive,inactive,inactive,inactive,inactive,inactive,inactive,inactive,inactive,inactive,inactive,inactive,inactive,inactive,inactive,inactive,inactive
NC[C@@H]1O[C@H](O[C@@H]2[C@H](O[C@@H]3O[C@H](CO)[C@@H](O)[C@@H]3O)[C@@H](O)[C@@H](N)C[C@H]2N)[C@@H](N)[C@H](O)[C@@H]1O,inactive,inactive,inactive,inactive,inactive,inactive,inactive,inactive,inactive,inactive,inactive,inactive,inactive,inactive,inactive,inactive,inactive,inactive,inactive,inactive
CC(=O)OCC(=O)[C@@]12OC(C)(C)O[C@@H]1C[C@H]1[C@H]3C[C@H](F)C4=CC(=O)C=C[C@@]4(C)[C@]3(F)[C@H](O)C[C@@]12C,inactive,inactive,inactive,inactive,inactive,inactive,inactive,inactive,inactive,inactive,inactive,inactive,inactive,inactive,inactive,inactive,inactive,inactive,inactive,inactive
CC(C)(C)NC[C@H](O)COc1cccc2c1C[C@@H](O)[C@@H](O)C2,inactive,inactive,inactive,inactive,inactive,inactive,inactive,inactive,inactive,inactive,inactive,inactive,inactive,inactive,inactive,inactive,inactive,inactive,inactive,inactive
CN[C@H]1[C@@H](O)[C@@H](NC)[C@@H]2O[C@@]3(O)C(=O)C[C@@H](C)O[C@H]3O[C@H]2[C@H]1O,inactive,inactive,inactive,inactive,inactive,inactive,inactive,inactive,inactive,inactive,inactive,inactive,inactive,inactive,inactive,inactive,inactive,inactive,inactive,inactive
CC(=C(CCOP(=O)(O)O)SC(=O)c1ccccc1)N(C=O)Cc1cnc(C)nc1N,inactive,inactive,inactive,inactive,inactive,inactive,inactive,inactive,inactive,inactive,inactive,inactive,inactive,inactive,inactive,inactive,inactive,inactive,inactive,inactive
